Inconclusive results are not listed. A number with no mark means an inactive call. The source made the active and inactive calls. The call rests on the fitted dose curve; tested in HEK293 reporter line.
On the % scale 0 is the no-effect control and ±100 the full control effect; potency means the concentration at half of the fitted maximal effect.

The test in a line: qHTS for Inhibitors of the Functional Ribonucleoprotein Complex (vRNP) of Lassa (LASV) Arenavirus: LASV Primary Screen - GLuc reporter signal (AID 1347082). Further: nearly all actives have a fitted effect of over 60% in size. The settings on record: LASV minigenome vRNP, Gaussia luciferase reporter; series mostly up to 57.5 µM; activity change, negative = inhibition: at the top concentration. A general note: Quantitative high-throughput screening tests each substance at several concentrations.
`C/C=C1\NC(=O)[C@H](CC(N)=O)N(C)C(=O)C([C@@H](C)O)NC(=O)C(CCCc2ccc(OC)cc2)NC(=O)[C@H](C(C)C)NC(=O)/C(=C\C)NC(=O)[C@H](O)[C@@H](C[C@@H](O)CCCCCCC)NC(=O)[C@H](C)NC(=O)CN(C)C(=O)[C@H](CCC(N)=O)NC1=O` (some centres not stated): the “activity change, negative = inhibition” value is -30.9%.

Consider `CC(C)(O)CC[C@@H](O)[C@](C)(O)[C@H]1CC[C@@]2(O)C3=CC(=O)[C@@H]4C[C@@H](O)[C@@H](O)C[C@]4(C)[C@@H]3CC[C@]12C`, for which the “activity change, negative = inhibition” value is 1.21%. As for `Oc1ccc(C2CCN(c3ccnc4ccccc34)CC2)cc1O`, the Potency was 15.3 µM (active). For the compound `Oc1ccc([C@@H]2Oc3ccc(O)cc3[C@@H]3CCC[C@@H]32)cc1`, the “activity change, negative = inhibition” value was -37%.

Regarding `COC(=O)c1ccc2c(c1)C(NC(C)=O)CCc1cc(OC)c(OC)c(OC)c1-2` (configuration not stated), the “activity change, negative = inhibition” value was -29.9%. `COc1ccc(C2CC(=O)c3c(O)cc(O)cc3O2)cc1O` (configuration not stated): the “activity change, negative = inhibition” value is -10.5%. Turning to `C[C@]12CC[C@H](O)C[C@H]1CC[C@@H]1C2CC[C@]2(C)[C@@H](C3=CC(=O)OC3)[C@@H](O)C[C@]12O` (some centres not stated), the Potency was 6.31 µM (active).

With `C=CC(C)(C)c1[nH]cnc1/C=C1\NC(=O)C(C(C)C)NC1=O` (configuration not stated), the “activity change, negative = inhibition” value is -32.3%. Same read-out and setting: under `O=C(Nc1ccc(Oc2ccnc3[nH]ccc23)c(F)c1)c1cccn(-c2ccc(F)cc2)c1=O` stands -5.32%; under `O=c1ccn([C@@H]2O[C@H](COP(=O)(O)O)[C@@H](O)[C@H]2O)c(=O)[nH]1`, -3.26%.

Regarding `CN(C(=O)c1ccc(F)cc1C(F)(F)F)C1CCN(c2nnc(-c3ccnn3C)c3ccccc23)CC1`, the “activity change, negative = inhibition” value is -27.1%. Turning to `CC(C)OC(=O)CCCC=CC[C@@H]1[C@H](C=C[C@@H](O)COc2cccc(C(F)(F)F)c2)[C@H](O)C[C@@H]1O`, the Potency is 38.5 µM (active). As for `COc1cc2c(cc1OC)-c1c(OC)c(OC)c(OC)c3ccnc(c13)C2=O`, the “activity change, negative = inhibition” value is -2.88%. For `CC(=O)O[C@@]12CO[C@@H]1C[C@H](OC1OCC(O)C(O)C1O)[C@@]1(C)C(=O)[C@H](O)C3=C(C)[C@@H](OC(=O)[C@H](O)[C@@H](NC(=O)c4ccccc4)c4ccccc4)C[C@@](O)([C@@H](OC(=O)c4ccccc4)C12)C3(C)C` (some centres not stated), the “activity change, negative = inhibition” value was 8.54%. On the same count and under the same terms, under `O=C(/C=C/c1ccccc1)NCCc1ccccc1` stands -1.92%.

`C[C@H]1CCC[C@@H](O)CCC/C=C/c2cc(O)cc(O)c2C(=O)O1`: the “activity change, negative = inhibition” value was -33.2%.

For `COc1cccc2c1C1COC3C4CC(C(=O)O)C(C(C2)N13)N4C` (configuration not stated), the “activity change, negative = inhibition” value is -31.8%. Take `O=c1c(-c2ccc(O)cc2)coc2c(C3OC(CO)C(O)C(O)C3O)c(O)ccc12` (configuration not stated): the “activity change, negative = inhibition” value is 2.29%. As to `CC(=O)c1ccc[nH]1`, the “activity change, negative = inhibition” value is -19.6% [at 115 µM]. As for `CC(=O)O[C@@]12CO[C@@H]1C[C@@H](O)[C@@]1(C)C(=O)[C@H](O)C3=C(C)[C@@H](OC(=O)[C@H](O)[C@@H](NC(=O)c4ccccc4)c4ccccc4)C[C@@](O)([C@@H](OC(=O)c4ccccc4)C12)C3(C)C` (some centres not stated), the “activity change, negative = inhibition” value was -25.4%. For the compound `CO[C@H]1O[C@@H]2O[C@@]3(C)CC[C@@H]4[C@@H](C)CC[C@@H]([C@H]1C)[C@@]24OO3`, the “activity change, negative = inhibition” value is -8.89%. Turning to `CC(=O)O[C@@H]1CC[C@@]2(C)[C@H](C1)[C@H](OC(C)=O)C[C@@H]1[C@@H]2C[C@H]2[C@@H]3CN4C[C@H](C)CC[C@H]4[C@H](C)[C@H]3CC[C@@]12O`, the “activity change, negative = inhibition” value was 5.17% [at 24.7 µM]. In the case of `CC=CC(=O)N(CC)c1ccccc1C`, the “activity change, negative = inhibition” value is 22.9%. On to `O=C(O)C[C@H](O)C[C@H](O)C=Cc1c(C2CC2)nc2ccccc2c1-c1ccc(F)cc1`, for which the “activity change, negative = inhibition” value was -26.6%.

In the case of `CC(C)c1oc(=O)cc2c1[C@@H](O)[C@H]1OC(=O)[C@@]3(C)CC[C@@H](O)[C@@]2(C)C13` (some centres not stated), the Potency is 5.62 µM (active).

Consider `COc1cc([C@@H]2c3cc4c(cc3C[C@H]3COC(=O)[C@@H]32)OCO4)cc(OC)c1O`, for which the “activity change, negative = inhibition” value was -3.99%. Same read-out and setting: the value for `COC(=O)C1CC23C=CCN4CCC5(c6ccccc6NC15C2C)C43` (configuration not stated) was -31.1%; that for `CC(=O)O[C@H]1C(=O)[C@@]2(C)C([C@H](OC(=O)c3ccccc3)[C@]3(O)C[C@H](O)C(C)=C1C3(C)C)[C@]1(OC(C)=O)CO[C@@H]1C[C@H]2O` (some centres not stated) was -19.8%. With `COC(=O)C1C2CC3c4[nH]c5cc(OC)ccc5c4CCN3CC2CC(O)C1OC` (configuration not stated), the “activity change, negative = inhibition” value is 13%. Turning to `CC(=O)O[C@@]12CO[C@@H]1C[C@H](O)[C@@]1(C)C(=O)[C@H](O)C3=C(C)[C@@H](O)C[C@@](O)([C@@H](OC(=O)c4ccccc4)C12)C3(C)C` (some centres not stated), the “activity change, negative = inhibition” value is -6.75%. For `COc1cc2c(ccc3c4cc(OC)c(OC)cc4c[n+](C)c23)cc1O`, the “activity change, negative = inhibition” value was -14.4%. Still for that read-out and setting: the value for `C/C=C(\C)C(=O)N[C@@H](c1ccccc1)[C@@H](O)C(=O)O[C@H]1C[C@@]2(O)[C@@H](OC(=O)c3ccccc3)C3[C@](C)(C(=O)[C@H](O)C(=C1C)C2(C)C)[C@@H](O)C[C@H]1OC[C@@]31OC(C)=O` (some centres not stated) was -37.7%.
